A short description of assay [1]: Quantitative High-Throughput drug screen in 47 multiple myeloma cell lines against the NCATS MIPE library collection: MM1S_ATCC cell viability assay (AID 1918980). Also: potency is read from the fitted curve at half-maximal effect; nearly all actives have a fitted effect of over 45% in size. The settings on record: MM1S myeloma viability, CellTiter-Glo ATP luminescence, 48 h. The method in brief:
(§1)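 Cells were exposed to library compounds for 48 hours, after which ATP was measured by CellTiter-Glo. Signal was taken as median relative luminescence units.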

Assay [2] in a line: Quantitative High-Throughput drug screen in 47 multiple myeloma cell lines against the NCATS MIPE library collection: MM1R_ATCC cell viability assay (AID 1918981). Also: nearly all actives have a fitted effect of over 35% in size. Also: potency is read from the fitted curve at half-maximal effect. The settings on record: MM1R multiple myeloma cells, CellTiter-Glo viability, 48 h; series mostly up to 45.8 µM. Summed up:
as §1
(In general: In ATP-based viability assays light output follows the ATP content of the culture.)

Assay [3] in a line: Quantitative High-Throughput drug screen in 47 multiple myeloma cell lines against the NCATS MIPE library collection: LP1_DSMZ cell viability assay (AID 1918982). Also: nearly all actives have a fitted effect of over 35% in size. Also: potency is read from the fitted curve at half-maximal effect. The settings on record: LP1 myeloma viability, CellTiter-Glo ATP luminescence, 48 h; series mostly up to 45.8 µM. The method in brief:
as §1

Assay [4] is described as follows: Quantitative High-Throughput drug screen in 47 multiple myeloma cell lines against the NCATS MIPE library collection: KMS28PE_JCRB cell viability assay (AID 1918983). Also: potency is read from the fitted curve at half-maximal effect; nearly all actives have a fitted effect of over 35% in size. The settings on record: KMS28PE multiple myeloma viability, CellTiter-Glo ATP, 48 h. Summed up:
as §1

Assay [5] in a line: Quantitative High-Throughput drug screen in 47 multiple myeloma cell lines against the NCATS MIPE library collection: L363_DSMZ cell viability assay (AID 1918984). Also: nearly all actives have a fitted effect of over 40% in size. Also: potency is read from the fitted curve at half-maximal effect. The conditions noted are these: L363 myeloma viability, CellTiter-Glo ATP luminescence, 48 h; series mostly up to 45.8 µM. Summed up:
as §1

Assay [6] can be described thus: Quantitative High-Throughput drug screen in 47 multiple myeloma cell lines against the NCATS MIPE library collection: KMS34_JCRB cell viability assay (AID 1918985). Also: nearly all actives have a fitted effect of over 40% in size. Also: potency is read from the fitted curve at half-maximal effect. The conditions noted are these: KMS34 myeloma viability, CellTiter-Glo ATP luminescence, 48 h; series mostly up to 45.8 µM. The method in brief:
as §1

Assay [7] in a line: Quantitative High-Throughput drug screen in 47 multiple myeloma cell lines against the NCATS MIPE library collection: OCIMY7_PLB cell viability assay (AID 1918987). Also: potency is read from the fitted curve at half-maximal effect; nearly all actives have a fitted effect of over 65% in size. The settings on record: OCI-MY7 myeloma viability, CellTiter-Glo ATP, 48 h. The method in brief:
as §1

Assay [8] is described as follows: Quantitative High-Throughput drug screen in 47 multiple myeloma cell lines against the NCATS MIPE library collection: OCIMY5_PLB cell viability assay (AID 1918988). Also: potency is read from the fitted curve at half-maximal effect; nearly all actives have a fitted effect of over 65% in size. The settings on record: OCI-MY5 myeloma viability, ATP luminescence, 48 h. Summed up: as §1
A short description of assay [9]: Quantitative High-Throughput drug screen in 47 multiple myeloma cell lines against the NCATS MIPE library collection: OPM1_PLB cell viability assay (AID 1918989). Also: nearly all actives have a fitted effect of over 40% in size. Also: potency is read from the fitted curve at half-maximal effect. The conditions noted are these: CellTiter-Glo, 48 h; series mostly up to 45.8 µM. The method in brief:
as §1

A short description of assay [10]: Quantitative High-Throughput drug screen in 47 multiple myeloma cell lines against the NCATS MIPE library collection: SKMM1_PLB cell viability assay (AID 1919863). Also: nearly all actives have a fitted effect of over 35% in size. Also: potency is read from the fitted curve at half-maximal effect. The conditions noted are these: SKMM1 myeloma viability, CellTiter-Glo ATP, 48 h; viability: stronger effect = lower value. The method in brief: as §1
Assay [11] in a line: Quantitative High-Throughput drug screen in 47 multiple myeloma cell lines against the NCATS MIPE library collection: U266_ATCC cell viability assay (AID 1919864). Also: nearly all actives have a fitted effect of over 35% in size. Also: potency is read from the fitted curve at half-maximal effect. The settings on record: U266 myeloma viability, CellTiter-Glo ATP luminescence, 48 h; series mostly up to 45.8 µM. The method in brief:
as §1

A short description of assay [12]: Quantitative High-Throughput drug screen in 47 multiple myeloma cell lines against the NCATS MIPE library collection: XG6_PLB cell viability assay (AID 1919865). Also: nearly all actives have a fitted effect of over 40% in size. Also: potency is read from the fitted curve at half-maximal effect. The conditions noted are these: XG6 myeloma viability, CellTiter-Glo ATP luminescence, 48 h; series mostly up to 45.8 µM. Summed up: as §1
Assay [13] in a line: Quantitative High-Throughput drug screen in 47 multiple myeloma cell lines against the NCATS MIPE library collection: XG1_PLB cell viability assay (AID 1919866). Also: nearly all actives have a fitted effect of over 35% in size. Also: potency is read from the fitted curve at half-maximal effect. The settings on record: CellTiter-Glo ATP, 48 h; series mostly up to 45.8 µM. Summed up:
as §1

Assay [14] can be described thus: Quantitative High-Throughput drug screen in 47 multiple myeloma cell lines against the NCATS MIPE library collection: VP6_DJ cell viability assay (AID 1919867). Also: nearly all actives have a fitted effect of over 40% in size. Also: potency is read from the fitted curve at half-maximal effect. The settings on record: ATP luminescence, 48 h; series mostly up to 45.8 µM. The method in brief: as §1
Assay [15] in a line: Quantitative High-Throughput drug screen in 47 multiple myeloma cell lines against the NCATS MIPE library collection: UTMC2_PLB cell viability assay (AID 1919868). Also: potency is read from the fitted curve at half-maximal effect; nearly all actives have a fitted effect of over 55% in size. The settings on record: CellTiter-Glo ATP luminescence, 48 h. The method in brief:
as §1

Assay [16] can be described thus: Quantitative High-Throughput drug screen in 47 multiple myeloma cell lines against the NCATS MIPE library collection: PE2_PLB cell viability assay (AID 1919869). Also: nearly all actives have a fitted effect of over 35% in size. Also: potency is read from the fitted curve at half-maximal effect. The settings on record: PE2_PLB myeloma cells viability, ATP luminescence, 48 h; series mostly up to 45.8 µM. Summed up:
as §1

The nature of assay [17]: Quantitative High-Throughput drug screen in 47 multiple myeloma cell lines against the NCATS MIPE library collection: PCM6_Riken cell viability assay (AID 1919870). Also: nearly all actives have a fitted effect of over 30% in size. Also: potency is read from the fitted curve at half-maximal effect. The settings on record: CellTiter-Glo ATP, 48 h; series mostly up to 45.8 µM. Summed up:
as §1

The nature of assay [18]: Quantitative High-Throughput drug screen in 47 multiple myeloma cell lines against the NCATS MIPE library collection: RPMI8226_ATCC cell viability assay (AID 1919871). Also: nearly all actives have a fitted effect of over 30% in size. Also: potency is read from the fitted curve at half-maximal effect. The conditions noted are these: RPMI8226 myeloma viability, CellTiter-Glo ATP luminescence, 48 h; series mostly up to 45.8 µM. The method in brief:
as §1

A short description of assay [19]: Quantitative High-Throughput drug screen in 47 multiple myeloma cell lines against the NCATS MIPE library collection: OPM2_DSMZ cell viability assay (AID 1919872). Also: nearly all actives have a fitted effect of over 30% in size. The conditions noted are these: OPM2 myeloma viability, CellTiter-Glo ATP luminescence, 48 h; series mostly up to 45.8 µM. Summed up:
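Myeloma cell lines, 500 cells per well, exposed to MIPE 4.0 library compounds for 48 h at 37C, 5% CO2. Viability from ATP by CellTiter-Glo luminescence; normalised to DMSO (100%) and media-only (0%) wells.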

Assay [20] is described as follows: Quantitative High-Throughput drug screen in 47 multiple myeloma cell lines against the NCATS MIPE library collection: OCIMY1_PLB cell viability assay (AID 1918979). Also: nearly all actives have a fitted effect of over 35% in size. The conditions noted are these: OCI-MY1 myeloma viability, CellTiter-Glo ATP, 48 h; series mostly up to 45.8 µM. The method in brief: as §1

Inconclusive results are not listed. Unmarked numbers belong to inactive results. The source made the active and inactive calls. Calls follow the shape of the dose curve; as a rule, active = well fitted cell-killing curve with a large enough effect; inconclusive = small, poorly fitted or top-dose-only effect, or effect the other way; inactive = no such curve, though single readings can be large or run the other way.

Turning to `C[C@@H]1C[C@@H]([C@H](O)CC2CC(=O)NC(=O)C2)C(=O)[C@@H](C)C1`, the Potency was 4.18 µM (active) in assay [1]; 1.66 µM (active) in assay [2]; 0.118 µM (active) in assay [3]; 1.18 µM (active) in assay [4]; 0.743 µM (active) in assay [5]; 0.118 µM (active) in assay [6]. Also, the Potency is 2.64 µM (active) in assay [7]; 1.66 µM (active) in [8]; 0.833 µM (active) in assay [9]; 0.296 µM (active) in [10]; 1.05 µM (active) in [11]; 0.743 µM (active) in assay [12]. Besides, the Potency is 0.372 µM (active) in assay [13]; 0.296 µM (active) in [14]; 0.833 µM (active) in assay [15]; 1.48 µM (active) in [16]; 0.935 µM (active) in assay [17]; 0.833 µM (active) in assay [18].
For the compound `O=C(O)c1nn(Cc2ccc(Cl)cc2Cl)c2ccccc12`, the Potency entry in assay [2], in assay [3], in [5], in assay [6], in assay [12] and in assay [16] was “inactive” throughout. In assay [18], the Potency entry is “inactive”. Further, the compound was classed as inactive in assay [19].
Usually viability stands for a read-out of living cells in per cent, often relative to untreated cells. Turning to `COc1ccc(C(=O)N2CCCC2=O)cc1`, the figures for the Potency in [1], in [8] and in [18] were 0.296 µM (active), 0.662 µM (active) and 2.35 µM (active), respectively. The Potency entry in assay [2], in assay [11], in assay [12], in assay [13] and in [16] was “inactive” throughout. For the same compound, the viability in assay [10] is 101%.
Turning to `COC(=O)C1=CCCN(C)C1`, the result in assay [20] and in assay [19] was inactive. Also, the Potency entry in assay [2], in [3], in [5], in [6], in assay [9] and in [12] was “inactive” throughout. Also, the Potency result in assay [14], in assay [16] and in [17] was “inactive” each time.
